In PubChem BioAssay AID1903 (Southern Research Specialized Biocontainment Screening …, 2009):
Hit rate of the full screen: of about 310,000 compounds, about 1,200 (0.39%) were called active. How the calls were made is not given here. These entries were drawn from the full list. Entries with a potency or affinity are not part of this list.

What follows are molecules tested against Large T antigen (Simian virus 40) (UniProt P03070) (assay: TAg ATPase/helicase activity blockers – biochemical (AID 1903)). Details: SV40 large T antigen ATPase/helicase inhibition assay; at 20 µM; active compounds read high.
Sequence of Large T antigen (Simian virus 40) (P03070 whole entry, looked up): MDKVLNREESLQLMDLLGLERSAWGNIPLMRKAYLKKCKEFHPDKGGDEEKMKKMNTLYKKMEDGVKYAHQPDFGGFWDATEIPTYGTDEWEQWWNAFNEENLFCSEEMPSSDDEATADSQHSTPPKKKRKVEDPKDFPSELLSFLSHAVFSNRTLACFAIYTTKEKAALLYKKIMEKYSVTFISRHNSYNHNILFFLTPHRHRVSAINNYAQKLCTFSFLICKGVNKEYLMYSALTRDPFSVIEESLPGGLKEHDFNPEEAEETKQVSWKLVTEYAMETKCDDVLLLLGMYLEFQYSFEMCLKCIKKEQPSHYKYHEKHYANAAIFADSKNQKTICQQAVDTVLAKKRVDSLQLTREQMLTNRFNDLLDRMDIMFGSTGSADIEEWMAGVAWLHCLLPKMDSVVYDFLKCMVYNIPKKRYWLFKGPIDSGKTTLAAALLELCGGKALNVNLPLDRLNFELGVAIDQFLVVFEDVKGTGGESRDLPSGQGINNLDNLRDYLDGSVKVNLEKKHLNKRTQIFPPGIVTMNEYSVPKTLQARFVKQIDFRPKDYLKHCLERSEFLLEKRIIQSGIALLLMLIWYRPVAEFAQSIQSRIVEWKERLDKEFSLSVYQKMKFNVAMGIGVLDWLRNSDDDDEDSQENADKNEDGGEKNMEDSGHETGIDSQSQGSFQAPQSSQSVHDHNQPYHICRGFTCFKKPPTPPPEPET

inhibition, inactive:
Cc1ccc2nc(N3CCN(c4ccccc4)CC3)c(C=O)c(=O)n2c1 3.59%, CCn1cc(S(=O)(=O)CC(=O)N2CCc3ccccc32)c2ccccc21 16.3%, COCC(C)n1c(SCc2nc(N)nc(Nc3ccccc3C)n2)nc2ccccc2c1=O (centres undefined) 23%, COc1cccc(NCc2ccc([N+](=O)[O-])s2)c1 20.9%, COc1cccc(/C=C2\C(=O)N(c3cccc(C)c3)C(=O)c3ccccc32)c1 11%, COc1cccc(/C=C2/C(=O)NN(c3ccccc3)C2=O)c1 26.6%, COc1cccc(N2C(=O)/C(=C\c3cccs3)NC2=S)c1 24%, COc1ccc(NC(=O)CCNC(=O)c2ccco2)cc1OC 0.95%, O=C(O)C1CCCN1C(=O)Nc1ccccc1 (centres undefined) 4.07%, CN1CCN(CC(=O)O)CC1 17.9%, COc1ccc2c(c1)[nH]c1c(=O)n(CCC3=CCCCC3)cnc12 9.61%, CCOC(=O)N1CCC(Nc2ccc(N3C(=O)C4CCCCC4C3=O)cc2[N+](=O)[O-])CC1 (centres undefined) 10.6%, COc1ccc(C(=O)CCc2ccccc2)c(O)c1 7.01%, COC(=O)CCc1ccc(O)cc1 4.8%, Cc1ccsc1CNC(=O)c1c(-c2ccccc2)noc1C 2.94%, O=C1CNC(=S)N1CCCc1ccccc1 5.18%, O=C1CNC(=S)N1CCc1ccc(Cl)cc1 6.29%, COc1ccc(-c2cc(C(F)(F)F)nc(SCC(=O)NCCCN3CCOCC3)n2)cc1 9.25%, CN1C(=O)NC(c2ccc(O)cc2)C2=C1CN(c1ccccc1)C2=O (centres undefined) 6.82%, Cc1ccc(N2CC3=C(C2=O)C(c2ccccc2)NC(=O)N3C)cc1 (centres undefined) 5.38%, Cc1nnc2n(Cc3ccccc3)c(=O)c3c4c(sc3n12)COC(C(C)C)C4 (centres undefined) 7.22%, CSc1nnc2n(-c3ccc(C)cc3)c(=O)c3c4c(sc3n12)COC(C(C)C)C4 (centres undefined) 10.7%, Cc1nnc2n(-c3ccccc3)c(=O)c3c4c(sc3n12)COC(C(C)C)C4 (centres undefined) 5.27%, CN1CCc2c(sc3c2c(=O)n(-c2ccccc2)c2n[nH]c(=S)n32)C1 25.6%, O=C(O)c1nn2c(c1Br)NC(c1ccccc1)CC2C(F)(F)F (centres undefined) 3.96%, COc1ccc(C(=O)NNC(=O)C2CCCN(C3CC(=O)N(c4ccccc4)C3=O)C2)cc1 (centres undefined) 9.48%, C/C(=N/NC(=O)NC12CC3CC(CC(C3)C1)C2)c1ccccc1 6.61%, Cn1c(=O)c2c(ncn2CC(O)CNc2ccc(F)cc2)n(C)c1=O (centres undefined) 5.3%, Cc1ccc(NCC(O)Cn2cnc3c2c(=O)n(C)c(=O)n3C)cc1 (centres undefined) 16.6%, CCOC(=O)C1CCN(C(=S)Nc2ccccc2)CC1 11.3%, Cc1c(C(=O)OCC(C)C)[nH]c2c1C(=O)CC(c1cccs1)C2 (centres undefined) 22.8%, CCOC(=O)C1=C(C)NC(c2cccs2)C(=O)N1 (centres undefined) 6.75%, COc1ccccc1N/N=C/c1ccc2c(c1)OCO2 5.16%, CCN(CC)C(=O)Nc1ccccc1C 3.88%, COc1ccc(-c2cn[nH]c2-c2ccc(O)cc2O)cc1 25.6%, COc1ccccc1-c1cn[nH]c1-c1ccc(O)cc1O 36.1%, CC/C(=N/O)C(=O)c1ccc(Br)cc1 8.42%, Cc1ccccc1NC(=O)COC(=O)/C=C/c1cccc(C(F)(F)F)c1 3.86%, O=[N+]([O-])c1cc(S(=O)(=O)NC2=NCCCCC2)ccc1Cl 6.57%, O=C(N=Nc1ccc(NOC(=O)c2ccccc2Br)cc1)c1ccccc1O 11.6%, O=Nc1ccc(NOC(=O)c2ccccc2)cc1 19.7%, O=C(O)C1CCN(C(=O)c2cccc3ccccc23)CC1 4.64%, CCc1ccccc1N1CC(C(=O)O)CC1=O (centres undefined) -0.59%, Cc1cc(N2CCOCC2)nc2ccc(NC(=S)NC(C)C)cc12 4.55%, COc1ccc(NC(=O)/C=C/c2cc(OC)c(OC)c(OC)c2)cn1 7.41%, CS(=O)(=O)N(CC(=O)NC1CC1)C1CCCCC1 7.67%, Cc1csc(-c2cnn(-c3ccccc3)c2NC(=O)c2cccc(C(F)(F)F)c2)n1 0.685%, N#Cc1cc(S(=O)(=O)N2CCOCC2)ccc1N1CCOCC1 7.94%, Cc1ccc(C)n1-c1cc(S(=O)(=O)N2CCOCC2)ccc1N1CCCC1 1.24%, O=S(=O)(c1ccc(N2CCOCC2)c(Cl)c1)N1CCOCC1 7.49%, O=[N+]([O-])c1cc(S(=O)(=O)N2CCOCC2)ccc1N1CCCC1 -2.39%, CCSC1=C(C#N)C(c2cccc(Br)c2)CC(=O)N1 (centres undefined) 1.17%, CCOC(=O)c1[nH]c2ccc(OC)cc2c1N=CN(C)C 16.9%, CCn1nnnc1SCC(=O)Nc1cccc(NC(C)=O)c1 0.63%, Cc1ccc2nccc(C(=O)N3CCCC(Nc4ccc(F)cc4)C3)c2c1 (centres undefined) 14%, Cc1ccc(-c2noc(C3CCCN(C(=O)c4ccccc4Br)C3)n2)o1 (centres undefined) 15.6%, CC(=O)Nc1ccc(NC(=O)C2CC(=O)N(Cc3ccccc3)C2)cc1 (centres undefined) 27.7%, O=C(Nc1ccccc1)C1CC(=O)N(Cc2ccccc2)C1 (centres undefined) 27.5%, COc1ccc2nc(N3C(=O)CC(Cc4cc(C)cc(C)c4)C3=O)sc2c1 (centres undefined) -1.29%, COc1ccc(OCc2cc(C(=O)NC3CCOCC3)no2)c2ccccc12 12%, O=C1c2ccccc2C(=O)N1Cc1ccco1 4.84%, COC(=O)C1=C(C)N(Cc2ccco2)C(=O)C1 23.9%, O=C1CC(=O)N(Cc2cccs2)C(=O)N1 22.2%, O=C1C2C(C(=O)N1Cc1ccco1)C1C=CC2C12CC2 (centres undefined) -1.46%, COc1ccc(S(=O)(=O)N2CCCC(C(=O)N3CCOCC3)C2)cc1OC (centres undefined) 7.49%, CN(C)c1ccc(C(=O)N2CCN(c3cc(C(F)(F)F)nc4ccccc34)CC2)cc1 16.5%, Cc1ccc(Cc2c(C)nc3nc(SCC(=O)NCCCN4CCCC4)nn3c2C)cc1 9.31%, O=C1C(=O)N(Cc2cccnc2)C(c2ccc(Br)cc2)/C1=C(\O)c1ccc2c(c1)OCCO2 (centres undefined) 8.89%, O=C1/C(=C/c2cccs2)NC(=S)N1C1CC1 9.13%, CN(C)c1ncc(/C=C2/C(=O)NC(=S)N(C3CCCCC3)C2=O)cn1 10.9%, CN(C)c1ccc(/C=C/c2cc[n+](C)cc2)cc1 7.41%, CN(C)c1ccc(/C=C/c2ccncc2)cc1 25.2%, Cn1c(CCc2nc3ccccc3[nH]2)n[nH]c1=S 9.76%, CC(=O)NC1(c2ccccc2)CCN(C(=O)N2CCOCC2)CC1 4.59%, Cc1c(NS(=O)(=O)c2ccccc2F)c(=O)n(-c2ccccc2)n1C 3.58%, O=C(Nc1ccc2c(c1)CCC2)c1cccc(OC(F)F)c1 15.1%, CC(=O)Nc1ccc(NC(=O)CS(=O)(=O)c2cn(CC(=O)N3CCC(C)CC3)c3ccccc23)cc1 21.1%, O=Cc1coc2ccc3ccccc3c2c1=O 12.7%, NC(=S)N/N=C/c1coc2c(ccc3ccccc32)c1=O 10.7%, CC(C)Cn1c(=O)c2c(nc3n2CC(C)CN3Cc2ccccc2)n(C)c1=O (centres undefined) 9.7%, Cc1cc(C)n(-c2nc3ccccc3c(=O)n2OCC(=O)Nc2c(C)cccc2C)n1 1.06%, O=C1c2cccnc2C(=O)N1Cc1ccc(S(=O)(=O)N2CCN(c3ccccc3)CC2)cc1 -3.05%, CCc1ccccc1NC(=O)C1CCCN(c2ncnc3onc(-c4ccc(F)cc4)c23)C1 (centres undefined) 4.3%, COc1ccc(NC2CCCN(Cc3cccc4cnccc34)C2)cc1 (centres undefined) 30.9%, COc1ccc(NC2CCCN(C(=O)CCc3ccncc3)C2)cc1OC (centres undefined) 35.9%, COc1ccc(Br)cc1/C=C/C(=O)NC(=S)Nc1ccc(Cl)c(C(=O)O)c1 25.5%, COc1cc(/C=C2\SC(c3ccccc3)=NC2=O)cc(Cl)c1O 33.2%, CC(=O)Nc1ccc2oc(-c3cc(F)c(F)cc3Cl)nc2c1 0.785%, CCOC(=O)/C=C1\Nc2ccccc2OC1=O 28.2%, Cc1ccc2c(c1)NC(=O)C(CC(=O)O)O2 (centres undefined) 3.98%, CCCN(CCC)S(=O)(=O)c1ccc(NC(=O)C2CCCO2)cc1 (centres undefined) 3.88%, N/C(COc1ccc(C(=O)O)cc1)=N\O 0.11%, COc1ccc(CCNc2c3ccccc3nc3ccccc23)cc1OC 11.5%, OCCNc1c2ccccc2nc2ccccc12 12.6%, CCN(CC)CCN1C(=O)C(O)=C(C(=O)c2cc3ccccc3o2)C1c1cccnc1 (centres undefined) 2.07%, CCN(CC)CCN1C(=O)C(O)=C(C(=O)c2sc(C)nc2C)C1c1cccnc1 (centres undefined) 2.43%, O=C(O)CC(NS(=O)(=O)c1cccc2nsnc12)c1ccc(F)cc1 (centres undefined) 0.56%, O=c1[nH]n(-c2ccccc2)c(=O)c2ccccc12 3.85%, O=c1c2ccccc2c2ccccc2c(=O)n1-c1ccccc1 4.04%
